Source: PubChem BioAssay
The list is not random: actives were taken first. Their share in the collection is about 4.8%.
ssDAF-12 act: S. stercoralis DAF-12 nuclear receptor activators, primary screen, cell-based, luminescence, HEK293, GRIP1 co-expression, lit1-tk-luc; Nuclear hormone receptor DAF-12 (Strongyloides stercoralis); HEK293 ssDAF-12/GRIP1 lit1-tk-luc reporter; % of 3 µM dafachronic acid response; activation, % at 6.8 µM; actives 1% (n = 370,000);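 active = activation above the mean over all tested compounds plus 3 SD, cut at about 0.9% in these data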;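 note: 0% = DMSO-only wells and 100% = 3 µM delta7-dafachronic acid wells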
DAX1 inh-1: DAX1 (NR0B1) inhibitors, primary screen, cell-based, HEK293, Gal4-DAX1, luciferase luminescence; Nuclear receptor subfamily 0 group B member 1 (Homo sapiens), P51843; HEK293 Gal4-DAX1 luciferase reporter; inhibition, % at 6.75 µM; actives 0.99% (n = 340,000); AID 504766, 2011;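 active = inhibition above the mean over all tested compounds plus 3 SD, cut at about 4.2% in these data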;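 note: 0% = DAX1-transfected cells with DMSO and 100% = empty-vector control cells with DMSO; inhibition shows as a rise in luminescence from relieved DAX1 repression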
hcDAF12 agonist: H. contortus DAF-12 nuclear receptor activators, primary screen, cell-based, luminescence, HEK293, lit1-tk-luc reporter | HEK293 hcDAF-12 lit1-tk-luc reporter; 0% DMSO, 100% Δ7-dafachronic acid | activation, % at 6.8 µM | actives 1.4% (n = 370,000);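 active = activation above the mean of all tested compounds plus 3 SD, cut at about 5.5% in these data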;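 note: 100% = response to 3 µM Δ7-dafachronic acid high control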
hgDAF-12 ag: H. glycines DAF-12 receptor agonists, primary screen, cell-based, luminescence, HEK293, GAL4 fusion, UAS-luciferase. actives 1.8% (n = 370,000). activation, % at 6.8 µM. AID 687014, 2013. HEK293 GAL4-hgDAF12 UAS-luciferase reporter, agonist luminescence; normalized to butyrate control;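 active = activation above a cutoff set at the mean of all screened compounds plus 3 SD, cut at about 10% in these data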;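 note: 0% = DMSO wells and 100% = sodium butyrate wells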
SMARCA2 activ: SMARCA2 (BRM) function activators, primary screen, cell-based, luminescence, high throughput | MG213 cells, MMTV-luciferase reporter, dexamethasone, overnight | activation, % at 9.1 µM | actives 1% (n = 370,000) | AID 652017, 2013; in the data active = activation above about 7.8%;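 note: 0% = vehicle wells and 100% = reference activator wells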
DAX1 inh-2: DAX1 (NR0B1) inhibitors on StAR promoter, primary screen, cell-based, luminescence, SF-1 (NR5A1), full-length DAX-1. inhibition, % at 6.8 µM. HEK293T StAR-luciferase reporter, SF-1/DAX-1 repression relief. actives 1.1% (n = 370,000);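 active = inhibition above the mean over all tested compounds plus 3 SD, cut at about 3.6% in these data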;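 note: 0% = DAX-1 cells with DMSO and 100% = cells lacking DAX-1 with DMSO; higher inhibition means more luminescence from relief of DAX-1 repression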
DAX1 conf: DAX1 (NR0B1) inhibitors relieving SF-1 repression, confirmation, cell-based, luminescence, HEK293T, full-length DAX-1, SF-1 activated StAR promoter; AID 652134, 2013; shares compounds with DAX1 inh-2; HEK293T StAR-promoter luciferase reporter, SF-1/DAX-1 repression; inhibition, % at 6.8 µM; actives 87% (n = 2,400);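 active = inhibition above the average of every tested compound plus 3 SD, cut at about 3.8% in these data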;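 note: 0% = DAX-1 cells with DMSO and 100% = no DAX-1 control cells with DMSO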
SF1 AF2mut Luc: StAR reporter signal changes without DAX1, counter-screen for DAX1 inhibitor project, cell-based, luminescence, AF-2 mutant SF-1, transactivation; shares compounds with DAX1 inh-2; HEK293 StAR-luciferase, SF-1 AF2 mutant; inhibition, % at 6.8 µM; actives 78% (n = 2,400); AID 652136, 2013;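 active = inhibition above the mean of all tested compounds plus 3 SD, cut at about 3% in these data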;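 note: 0% = DAX-1 transfected cells with DMSO and 100% = cells without DAX-1 with DMSO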
LXR ag: LXR agonists, Gal4 luciferase reporter, confirmation, counter-screen for hcDAF-12 agonist project, cell-based, luminescence, HEK293, H. contortus campaign | activation, % at 6.8 µM | shares compounds with hcDAF12 agonist | HEK293 Gal4-LXR tk-luc reporter, 24 h; normalized: DMSO 0%, positive control 100% | 3,400 tested, under 10 active;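 active = mean percent activation of the reporter above a cutoff set as the average over tested compounds plus their standard deviation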
Target sequence (P55055 whole entry, looked up, the tested form may be a part): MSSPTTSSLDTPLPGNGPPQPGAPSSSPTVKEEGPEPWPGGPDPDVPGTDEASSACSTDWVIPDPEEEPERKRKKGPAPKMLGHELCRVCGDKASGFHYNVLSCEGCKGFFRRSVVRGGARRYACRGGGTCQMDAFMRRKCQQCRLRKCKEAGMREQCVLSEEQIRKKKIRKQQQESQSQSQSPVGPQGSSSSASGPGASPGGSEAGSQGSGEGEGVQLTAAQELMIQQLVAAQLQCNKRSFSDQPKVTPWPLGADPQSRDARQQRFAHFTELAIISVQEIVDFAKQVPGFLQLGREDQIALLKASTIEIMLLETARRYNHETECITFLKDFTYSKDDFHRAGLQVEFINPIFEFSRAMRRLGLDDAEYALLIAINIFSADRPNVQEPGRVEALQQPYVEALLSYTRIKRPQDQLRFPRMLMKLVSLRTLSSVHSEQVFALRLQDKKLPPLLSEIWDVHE
hcDAF12 conf: H. contortus DAF-12 receptor agonists, confirmation, cell-based, luminescence, HEK293, lit1-tk-luc, triplicate. actives 61% (n = 3,400). shares compounds with hcDAF12 agonist. AID 743032, 2013. HEK293 hcDAF-12 lit1-tk-luc reporter; % of Δ7-dafachronic acid response. activation, % at 6.8 µM;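 active = mean activation across triplicate tests above the threshold derived from the earlier primary screen, cut at about 5.5% in these data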;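 note: 0% = DMSO only wells and 100% = 3 µM Δ7-dafachronic acid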
hgDAF12 ag: H. glycines DAF-12 receptor agonists, confirmation, cell-based, luminescence, HEK293, GAL4-LBD fusion | shares compounds with hgDAF-12 ag | HEK293 GAL4-hgDAF12 luciferase reporter, agonist mode; percent of butyrate response | activation, % at 6.8 µM | actives 80% (n = 3,300) | AID 743050, 2013;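 active = mean activation over triplicate wells above the hit cutoff derived from the earlier primary screen, cut at about 11% in these data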;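 note: 0% = DMSO low control and 100% = 2 mM sodium butyrate high control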
LXRb DAF12 ctr: LXR agonists, Gal4 luciferase reporter, confirmation, counter-screen for hgDAF-12 agonist project, cell-based, luminescence, HEK293, H. glycines campaign | shares compounds with hgDAF-12 ag | 24 h | activation, % at 6.8 µM | 3,300 tested, under 10 active | AID 743051, 2013;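 active = mean activation of the triplicate above a set limit carried over from the primary screen, none filed active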
Numbers without * were called inactive; . = not tested or not shown.

SMILES	ssDAF-12 act	DAX1 inh-1	hcDAF12 agonist	hgDAF-12 ag	SMARCA2 activ	DAX1 inh-2	DAX1 conf	SF1 AF2mut Luc	LXR ag	hcDAF12 conf	hgDAF12 ag	LXRb DAF12 ctr
O=C(NC(=S)Nc1ncccn1)c1ccc(Cl)cc1Cl	0	5.1*	2	16*	6	6.7*	14*	9.8*	.	.	14*	1
CC(C)c1ccc(Oc2cccc3c2S(=O)(=O)N([C@H](C)c2ccccc2)C[C@@H](COCc2ccccc2)O3)cc1	-1	.	1	2	-2	0	.	.	.	.	.	.
COc1ccc(C(=O)NCCNc2ccccc2[N+](=O)[O-])cc1	0	4	4	19*	4	8.0*	14*	6.7*	.	.	15*	1
CC1CCN(c2ncnc3c2cnn3-c2ccccc2)CC1	0	2	4	15*	4	7.7*	14*	12*	.	.	14*	1
O=C(Nc1nccs1)c1ccc(Br)cc1	0	3	5	9	6	1	.	.	.	.	.	.
N#Cc1ccc(C(=O)NC2=NCCS2)cc1	-1	4	2	4	6	1	.	.	.	.	.	.
C/C(=N\NC(=O)c1ccc(Cl)cc1)c1ccc(N2CCOCC2)cc1	-1	0	1	7	-1	0	.	.	.	.	.	.
Fc1cccc(/C=N/Nc2ccc3ccccc3n2)c1	1.7*	3	12*	21*	6	6.7*	16*	6.6*	2	11*	20*	1
O=C(NC1=NCCS1)c1cccc(OC(F)F)c1	0	4.8*	1	16*	1	5.0*	14*	9.6*	.	.	14*	1
